Assay results as given in PubChem BioAssay AID360 (National Center for Advancing Translational Sciences (NCATS), 2006).
The whole screen tested about 48,000 compounds, of which about 550 (1.1%) were called active. Not shown: some 4% with an inconclusive outcome. Cut-off read from the data, not from the text of the source: active = potency below about 15 µM; inconclusive = mostly about 16 µM to 33 µM; inactive = weaker than that. The sample as a whole holds a higher share of actives than the screen did.
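Note: the screen sought inhibitors.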
Potency is the fitted concentration of half-maximal effect.

Each compound was assayed against Lysosomal acid glucosylceramidase (Homo sapiens) (UniProt P04062) (assay: Glucocerebrosidase). Conditions: purified enzyme, resorufin glucoside fluorescence (screen aimed at inhibitors), 20 min.
Sequence of Lysosomal acid glucosylceramidase (Homo sapiens) (P04062 whole entry, looked up): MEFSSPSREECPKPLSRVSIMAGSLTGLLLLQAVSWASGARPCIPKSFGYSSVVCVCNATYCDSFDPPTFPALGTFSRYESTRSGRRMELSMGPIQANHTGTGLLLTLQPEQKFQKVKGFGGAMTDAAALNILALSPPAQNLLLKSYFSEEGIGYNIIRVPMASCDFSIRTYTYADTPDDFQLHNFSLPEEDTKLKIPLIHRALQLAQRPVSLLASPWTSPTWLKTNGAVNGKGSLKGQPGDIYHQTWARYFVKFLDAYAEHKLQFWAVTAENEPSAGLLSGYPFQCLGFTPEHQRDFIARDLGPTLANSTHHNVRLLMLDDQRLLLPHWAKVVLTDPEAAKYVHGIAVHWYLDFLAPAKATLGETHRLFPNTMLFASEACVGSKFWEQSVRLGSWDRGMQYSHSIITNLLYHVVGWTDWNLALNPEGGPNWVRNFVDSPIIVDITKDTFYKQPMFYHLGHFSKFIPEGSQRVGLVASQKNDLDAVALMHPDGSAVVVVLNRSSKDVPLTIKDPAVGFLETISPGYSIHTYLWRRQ
Source text: NCGC Assay Overview: Beta-glucocerebrosidase catalyzes the hydrolysis of beta-glucocerebroside to glucose and ceramide. The inherited deficiency of beta-glucocerebrosidase results in Gaucher disease, which is characterized by a wide variety of symptoms including hepatosplenomegaly, anemia, thrombocytopenia, bony lesions and bone marrow infiltration with characteristic storage cells, known as Gaucher cells. There are also forms of the disorder affecting the central nervous system. Patients with the same genotypes can manifest with diverse clinical presentations and it is believed that improper folding and trafficking of beta-glucocerbrosidase may contribute to the phenotypes observed. Low molecular weight molecules, acting as chaperones, may potentially restore trafficking of misfolded beta-glucocerebrosidase from the endoplasmic reticulum to the lysosomes, thereby enhancing functional lysosomal beta-glucocerebrosidase activity. Using normal beta-glucocerebrosidase, an assay was developed to screen for small molecule inhibitors that could potentially act as molecular chaperones on the mutant forms [developed with NIH investigator Dr. Ellen Sidransky's laboratory]. Two pro-fluorescent substrates were chosen for two screens against a small molecule library. One beta-glucocerebrosidase assay used Resorufin beta-D-Glucopyranoside (Marker Gene Technology Inc.), generating a red fluorescent product. The second assay used Fluorescein di-beta-D-Glucopyranoside, generating a blue fluorescent product. […] The IC50 values of Conduritol B Epoxide, a known glucocerebrosidase inhibitor, were determined to be 87.5 uM and 117 uM, respectively. The use of two difference pro-fluorescent substrates in the screens helped to eliminate false positives. All compounds were screened in a titration series resulting in AC50s (e.g., IC50s or EC50s).
NCGC Assay Protocol Summary: Both enzyme and substrate were diluted in buffer composed of 50mM citric acid/KH2PO4, 10mM sodium taurocholate and 0.01% tween-20 at pH 5.9. The final concentration of the enzyme was 0.2 nM in both assays. The compound library was titrated in 7 to 15 concentrations for the primary screens with a final concentration ranging from 0.6 nM to 50 uM. This particular assay protocol is for the "red" substrate, and it was performed in 1536-well plate format as follows: Red fluorescence substrate assay: 2 uL enzyme 23 nL compound 1 uL substrate (final concentration of 30 uM) Incubate at room temperature (RT) for 20 minutes Read the plate in Viewlux plate reader (Ex=548(7) and Em=600(10)).
N#Cc1c(N)sc2c1CCN(C(=O)OCc1ccccc1)C2 was tested, and the Potency was > 76.9 µM (inactive). Cn1c(SCC(=O)Nc2cccc(NC(=O)c3cccs3)c2)nnc1-c1ccncc1 was tested, and the Potency was > 76.9 µM (inactive). In the case of CC1CCCCN1CC(=O)NCc1ccc2c(c1)OCO2 (stereo not given), the Potency is reported as > 76.9 µM (inactive). With CCOc1ccccc1C(=O)NCCCn1ccnc1 the Potency was > 76.9 µM (inactive). In the case of COC(=O)c1ccccc1NC(=O)CSc1ccccn1, the Potency is reported as > 76.9 µM (inactive). With CCOC(=O)CCC(=O)OCC(=O)NC(C)C1CC2CCC1C2 (stereo not given) the Potency was > 76.9 µM (inactive). For COc1cccc2cc(C(C)N(CCCN3CCOCC3)C(=O)Nc3ccc(Cl)cc3)oc12 (stereo not given), the Potency was 9.17 µM (active). In the case of CC(=O)N1CCC(C(=O)Nc2nc(-c3ccccc3)ns2)CC1, the Potency is reported as 7.19 µM (active). For CC(=O)N1CSCC1C(=O)O (stereo not given), the Potency was > 76.9 µM (inactive). With Cc1cc(-n2nc(C)cc2C)n2ncc(-c3ccccc3)c2n1 the Potency was > 76.9 µM (inactive). COc1ccc(Cl)cc1NC(=O)C1CC(=O)N(c2ccc(F)cc2)C1 (stereo not given) was tested, and the Potency was > 76.9 µM (inactive). With O=C(OCc1nnc(-c2ccccc2)o1)c1ccc2c(c1)C(=O)N(CCc1ccccc1)C2=O the Potency was > 76.9 µM (inactive). Cc1ccc(C)n1-c1ccncc1 was tested, and the Potency was > 76.9 µM (inactive). For Cc1cc(C(=O)COC(=O)CCCN2C(=O)c3ccccc3C2=O)c(C)n1C, the Potency was > 76.9 µM (inactive). With CCN1C(=O)/C(=C\N2CCN(c3ccccc3)CC2)SC1=S the Potency was 70.4 µM (inactive). For CCOC(=O)N1CCN(C(=O)C2CCN(S(C)(=O)=O)CC2)CC1, the Potency was > 76.9 µM (inactive). O=S(=O)(NCc1ccccn1)c1ccc(Br)s1 was tested, and the Potency was > 76.9 µM (inactive). For CC1(C)Oc2ccc(C(=O)N3CCOCC3)cc2N(CC(=O)Nc2ccccc2)C1=O, the Potency was > 76.9 µM (inactive). Cc1cc(C)nc(NC(=O)Nc2ccccc2C(F)(F)F)n1 was tested, and the Potency was > 76.9 µM (inactive). For CC(C)NS(=O)(=O)c1ccc(CCC(=O)N2CCOCC2)cc1, the Potency was > 76.9 µM (inactive). CC1(C)CC(=O)C=C(NCCCN2CCCC2=O)C1 was tested, and the Potency was > 76.9 µM (inactive). For CN(Cc1ccccc1)Cc1ccccc1F, the Potency was > 76.9 µM (inactive). O=C(CN1CCN(c2nc(-c3ccccc3)cs2)CC1)NCc1ccc2c(c1)OCO2 was tested, and the Potency was > 76.9 µM (inactive). With CCn1c(SCC(=O)c2ccc(Cl)s2)nnc1-c1cccs1 the Potency was > 76.9 µM (inactive). CCCC(=O)Nc1ccc(C(=O)NCCCn2ccnc2)cc1 was tested, and the Potency was 6.73 µM (active). For CNC(=O)c1nnn(-c2ccccc2)c1C(=O)NC, the Potency was > 76.9 µM (inactive). With O=S(=O)(Nc1ccccc1N1CCOCC1)c1ccc(Cl)s1 the Potency was > 76.9 µM (inactive). For Cc1ccc(CNC(=O)CCCNC(=O)c2ccc(Cl)cc2)n1C, the Potency was > 76.9 µM (inactive). In the case of CCOC(=O)c1c(C)[nH]c(C)c1C(=O)CSc1nc(N)cc(N)n1, the Potency is reported as > 76.9 µM (inactive). For O=C(Nc1cnccn1)c1cccnc1, the Potency was > 76.9 µM (inactive). For Cc1ccc(S(=O)(=O)N2CCOCC2)cc1C(=O)NCc1ccc(F)cc1, the Potency was > 76.9 µM (inactive). For O=c1c2cc3c(=O)n(CC4CCCO4)c(=O)c3cc2c(=O)n1CC1CCCO1 (stereo not given), the Potency was > 76.9 µM (inactive). For COc1cccc(-c2nnc(N(C)C(=O)c3ccno3)s2)c1, the Potency was > 76.9 µM (inactive). For Cc1cccc(NC(=O)C2CCCN2S(=O)(=O)c2ccc(F)cc2)c1C (stereo not given), the Potency was > 76.9 µM (inactive). In the case of CC(=O)c1cccc(S(=O)(=O)N2CCC(n3nnc4cc(F)ccc43)CC2)c1, the Potency is reported as > 76.9 µM (inactive). In the case of COc1ccc(S(=O)(=O)N2CCN(c3ncnc4c(-c5ccccc5)nsc34)CC2)cc1, the Potency is reported as > 76.9 µM (inactive). O=C(Nc1cccc(NC(=O)N2CCN(c3ccccc3)CC2)c1)N1CCN(c2ccccc2)CC1 was tested, and the Potency was > 76.9 µM (inactive). With CCCC(=O)Nc1ccc2c(c1)nc1n2CCSC1 the Potency was > 76.9 µM (inactive). In the case of Cc1ccc(-n2c(N)c(C(=O)N3CCOCC3)sc2=S)c(C)c1, the Potency is reported as > 76.9 µM (inactive). In the case of COc1ccc(C2N=C(N)N=C(N)N2c2ccccc2)cc1OC (stereo not given), the Potency is reported as > 76.9 µM (inactive). In the case of CCOc1ccc(NC(=O)Nc2cc(C)on2)cc1, the Potency is reported as > 76.9 µM (inactive). With COc1ccc(-c2ccc(-c3noc(-c4ccncc4)n3)c(OC)n2)cc1 the Potency was > 76.9 µM (inactive). With O=C(O)C1CC(=O)N(Cc2cccnc2)C1 (stereo not given) the Potency was > 76.9 µM (inactive). For O=C(Nc1ccon1)c1cccc(Cl)c1, the Potency was > 76.9 µM (inactive). For COc1ccc(CCn2c(-c3ccco3)nc3nc4ccccc4nc32)cc1OC, the Potency was > 76.9 µM (inactive).
